# Screens as filed in PubChem BioAssay.
# Compounds with a hit are over-represented: about 2.6% of the library has one in this group of screens.
# CF NFkB block = cystic fibrosis NF-kB activation inhibition; KKLEB NF-kB-GFP reporter, PAF-induced, GFP fluorescence overnight; inhibition, % at 5 µM; 360,000 tested, 0.86% active;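 active means at least 50% inhibition at 5 µM, scaled per plate between neutral and stimulator controls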;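 further: PAF is a Pseudomonas aeruginosa culture filtrate used as stimulus; plate controls were PAF-stimulated DMSO wells for no effect and unstimulated DMSO wells for full effect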
# LGR2 inh = Drosophila LGR2 receptor signaling inhibition | HEK293 LGR2, CRE-luciferase, bursicon-stimulated, 4 h | inhibition, % at 9.99 µM | 380,000 tested, 0.35% active | AID 720647;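 active means drop in luminescence signal, shown as inhibition above about 50% in the replicate tests, limit read from the data, passing the limit was not always enough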;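 further: agonist challenge used bursicon conditioned medium at about half maximal strength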
# TWEAK-Fn14 inh = blocks TWEAK-Fn14 interaction in a reporter cell assay | TWEAK-stimulated Fn14 reporter cells, luciferase luminescence, 8 h | inhibition, % at 10 µM | 360,000 tested, 2% active | AID 1159606; in the data active means inhibition above about 50%
# KKLEB cytotox = CF airway cell cytotoxicity counter-screen. activity change (cytotoxicity), % at 5 µM. KKLEB CF airway cells viability, ATPlite luminescence, overnight; active compounds read low; cells stimulated with P. aeruginosa culture filtrate. 360,000 tested, 0.36% active;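 active means corrected activity change at or below -50% at 5 µM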
# TROY NFkB inh = TROY signaling inhibition | Q293 LMP1-TROYcd NF-kB luciferase reporter, 4 h | inhibition, % at 10 µM | 360,000 tested, 0.98% active | AID 1347056;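 active means compounds whose plate-normalised and pattern-corrected inhibition of the luciferase reporter signal at the single screening dose is 50% or more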
# EWS-Fli inh = inhibitors of EWS/Fli oncoprotein transcriptional activity; A673 NR0B1-luciferase reporter, viability-normalised; inhibition, % at 12.6 µM; 350,000 tested, 0.67% active; AID 651661;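 active means mean inhibition of at least 50% after viability correction, with every replicate also passing that limit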;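 further: firefly luciferase signal divided by Alamar Blue viability fluorescence both relative to DMSO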
# Starred values were filed as active, the others as inactive; ? = inconclusive; . = not tested or not shown; ! = not active in a repeat.
SMILES,CF NFkB block,LGR2 inh,TWEAK-Fn14 inh,KKLEB cytotox,TROY NFkB inh,EWS-Fli inh
CC(=O)c1sc(NC(=O)C2(F)C(F)(F)C(F)(F)C(F)(F)C(F)(F)C2(F)F)nc1C,65*,2,65*,-52*,62*,26
CCn1c(N)c(C(=O)NCC2CCCO2)sc1=S (stereo not given),-6,9,85*,-1,.,.
CC(C)(O)C#Cc1ccc([C@@H]2[C@@H](CO)N3CCCCN(C(=O)c4ccncc4)C[C@@H]23)cc1,.,17,.,.,.,-15
COc1ccc(NC(=O)Nc2cccc3c2O[C@@H](CN(C)Cc2ccc(C(F)(F)F)cc2)[C@H](C)CN([C@@H](C)CO)C3=O)cc1,.,15,.,.,.,3
CCC(=O)Nc1nc(-c2ccc3c(c2)CC(C)N3S(C)(=O)=O)cs1 (stereo not given),-26,-18,-19,-8,-12,-45
C[C@@H]1CCCCO[C@@H](CN(C)Cc2ccc(C(F)(F)F)cc2)[C@H](C)CN([C@H](C)CO)C(=O)c2cc(NC(=O)Nc3ccc4c(c3)OCO4)ccc2O1,.,23,.,.,.,26
Cc1cc(NC(=O)/C=C/c2cccc(F)c2)n(-c2nc3ccccc3[nH]2)n1,33,2,-16,-31,-11,26
COc1cccc(N=c2oc3ccc(OC)cc3cc2-c2nc3ccccc3[nH]2)c1,-30,.,62*,-29,48,.
O=C(Nc1ccc(Cl)cc1)Nc1ccc(Cl)c(Cl)c1,.,2,.,.,.,-64
Cc1nn(-c2cccc(C(=O)O)c2)c(C)c1[N+](=O)[O-],-1,8,3,9,2,1
Cc1ccc(S(=O)(=O)N2CCCCC2C(=O)N(C)c2ccccc2)cc1 (stereo not given),4,19,-19,-7,-1,-4
CC(=O)/C=C/c1ccc2ccccc2n1,33,.,64*,-10,-7,.
COCCNC(=O)c1cccc(Nc2nc(-c3ccccc3)c3cc(Cl)ccc3n2)c1,5,9,63*,-5,32,8
Cc1[nH]c2ccccc2c1C1=NNC(=Nc2ccc(F)cc2)SC1,-11,-1,55*,16,25,12
C[C@@H](NC(=O)C[C@H]1CC[C@@H](NS(=O)(=O)c2cccc(F)c2)[C@@H](CO)O1)c1ccccc1,.,15,.,.,.,.
CCC(C)[C@@H](NC(=O)OC(C)(C)C)c1nnc(S(=O)(=O)Cc2cccc(C)c2)o1 (stereo not given in full),82*,.,40,-7,28,.
CCN1CCN(CCCNC(=O)c2ccc3c(c2)NC(=O)/C(=C\c2cccc(C)c2)S3)CC1,8,17,-51,-10,-36,60*
CC(=O)Oc1ccc(N(C(C)=O)S(=O)(=O)c2ccc(C)cc2)c2ccccc12,38,.,13,-21,-2,0
CCN(CC)S(=O)(=O)c1ccc(NC(=O)c2ccccc2N(C)S(C)(=O)=O)cc1,2,.,-7,-32,9,.
COC(=O)Cc1ccc(NC(=S)N2CCN(c3cc(Cl)ccc3C)CC2)cc1,8,8,56*,-7,36,11
C[C@H]1CCCCO[C@H](CN(C)CC2CCCCC2)[C@@H](C)CN([C@@H](C)CO)C(=O)c2cc(NC(=O)Nc3ccc4c(c3)OCO4)ccc2O1,.,22,.,.,.,4
Cc1nc2ccccc2n1CC(O)COc1ccccc1Cl (stereo not given),-2,-3,54*,-2,10,20
O=C(CSc1c(Cl)cccc1Cl)NC1CCCc2ccccc21 (stereo not given),-8,-10,-5,16,12,2
CC(C)Cn1c(-c2ccc(F)cc2)n[nH]c1=S,8,.,65*,-1,.,.
COc1ccc(/C=C/C(=O)Nc2ccccc2C(=O)O)cc1OC,-12,81*,98*,38,84*,40
SMILES,CF NFkB block,LGR2 inh,TWEAK-Fn14 inh,KKLEB cytotox,TROY NFkB inh,EWS-Fli inh
COc1ccc(/C=N/NC(=O)Nc2cccc3nsnc23)cc1OC,40,.,62*,-10,14,29
O=C(c1cccc(N2CCCC2=O)c1)N1CCN(c2ccccc2)CC1,-6,.,46,12,76*,.
Cc1cc(C)n(C(=O)CN2C(=O)c3ccccc3C2=O)n1,-2,3,21,0,-10,2
O=C(N/N=C/c1cn(-c2ccccc2)nc1-c1cccnc1)c1ccc(F)cc1,1,14,6,-8,-11,-14
COc1ccc(NC(=O)Nc2ccc3c(c2)C(=O)N([C@@H](C)CO)C[C@@H](C)[C@@H](CN(C)C(=O)NC2CCCCC2)OCCCC[C@H](C)O3)cc1,.,17,.,.,.,-10
CN(C)C(=O)c1cccc(-c2ccc(C3[C@@H]4CN(C(=O)c5ccccn5)C[C@H]3N4)cc2)c1 (stereo not given in full),.,3,.,.,.,58*!
O=C(COc1ccc(Br)cc1Br)NC1CCCC1,8,-58,17,-1,-34,-45
O=[N+]([O-])c1ccc(Sc2cc[n+]([O-])c3ccccc23)c([N+](=O)[O-])c1,24,?,77*,-22,3,-9
CCOCCOC(=O)c1[nH]c2c(c1C)C(=O)CC(c1cccs1)C2 (stereo not given),43,-20,2,-11,19,53*
CO[C@@H]1CN(C)C(=O)c2cc(NS(=O)(=O)c3ccc(C)cc3)ccc2OC[C@@H](C)N(C)C[C@@H]1C,.,-7,.,.,.,-1
O=C(Nc1ccccc1Cc1ccccc1)c1ccccc1NS(=O)(=O)c1ccc(Cl)s1,63*,?,58*,-49,68*,.
COc1ccc(-c2ccc3c(c2)[C@H]2[C@H](CCN2C(=O)NC2CCCC2)[C@H](CO)N3C)cc1,.,9,.,.,.,-15
O=C(Nc1ccc(N2CCN(C(=O)c3cccs3)CC2)cc1)c1ccco1,4,4,-1,8,-4,-14
CCCc1nc2ccccc2c(C(=O)OCC(=O)Nc2cccc(S(=O)(=O)N3CCOCC3)c2)c1CC,7,.,61*,2,42,.
N=C1S/C(=C\c2ccccc2F)C(=O)N1c1ccc(F)cc1,3,-9,-17,2,15,1
COc1ccc(CNC(=O)C[C@H]2CC[C@@H](NC(=O)CN(C)C)[C@H](CO)O2)cc1,.,10,.,.,.,4
COc1ccc(CNC(=O)C[C@@H]2C=C[C@@H](NC(=O)CN(C)C)[C@H](CO)O2)cc1,.,10,.,.,.,-6
O=[N+]([O-])c1ccc(N=Nc2c(Cl)cc(O)cc2Cl)cc1,56*,22,87*,-70*,27,-15
CCOc1ccc(C2=Nn3c(nnc3-c3ccco3)SC2)cc1,-3,.,-28,-68*,-16,.
C[C@@H]1CN([C@@H](C)CO)C(=O)c2cc(C3=CCCC3)cnc2O[C@@H]1CN(C)C(=O)C1CC1,.,-8,.,.,.,-12
COc1ccc(CCNc2ncnc3sccc23)cc1OC,-27,9,50*,-7,38,2
